This note sets out measurements from PubChem BioAssay (EPA / NIEHS).

The structures appear in SMILES notation. Results filed as inconclusive are left out. Activity calls are given as the source filed them. How the source made its calls, unless noted: active means hit-call score of the fitted dose curve at least 0.9, where 1 is the maximum; inconclusive means response in the unintended direction; inactive means score below 0.9.

Assay [1] has as its target human Peroxisome Proliferator-activated Receptor delta (PPARd), PPARD (gene 5467) (UniProt Q03181). The experiment in a line: ATG_PPARd_TRANS: Attagene TRANS-FACTORIAL HepG2 Assay for human Peroxisome Proliferator-activated Receptor delta (PPARd) (AID 2283002). The method, boiled down: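 Read-out is induced reporter mRNA, quantified by RT-PCR with fluorescent labelling and capillary electrophoresis after 24 h dosing. Cells are HepG2 transiently carrying multiple GAL4-UAS reporter units driven by exogenous NR-GAL4 chimeras; DMSO serves as baseline.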

Read-out in assay [2]: Intercellular Adhesion Molecule 1 (ICAM1), ICAM1 (gene 3383)
The experiment in a line: BSK_3C_ICAM1: BioMAP Diversity Plus: 3C Assay for Intercellular Adhesion Molecule 1 (ICAM1) Biomarker Activity (AID 2283003; active means hit-call score of the fitted dose curve at least 0.9, where 1 is the maximum; inactive means score below 0.9). Conditions: primary human endothelial cells (HUVEC); actives raise or lower the signal. An outline of the steps: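 ELISA readout of ICAM1 in human umbilical vein endothelial cells in the 3C system, taken 24 h post-dose. Gain or loss of signal versus DMSO was fitted in both directions, with SRB total-protein staining run in parallel.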

Assay [3] can be described thus: BSK_3C_Proliferation: Cell Proliferation Assessment in the BioMAP Diversity Plus: 3C Assay (AID 2283006; active means hit-call score of the fitted dose curve at least 0.9, where 1 is the maximum; inactive means score below 0.9;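 on AC50: potency may reflect either rise or fall in cell number versus DMSO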). The settings on record: primary human endothelial cells (HUVEC). The method, boiled down: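 Proliferation as total protein: sulforhodamine B (0.1%) stain of TCA-fixed subconfluent human umbilical vein endothelial cells, absorbance 560 nm, 48 h after dosing. Activity fitted in both directions against DMSO baseline.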

The target of assay [4] is Nuclear receptor subfamily 1 group I member 2 (Homo sapiens) (UniProt O75469). In words: ATG_PXR_TRANS: Attagene TRANS-FACTORIAL HepG2 Assay for human Pregnane X Receptor (PXR) (AID 2283008). An outline of the steps: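 Multiplexed TRANS reporter panel in HepG2; this component tracks PXR-Gal4-driven reporter mRNA after 24 h dosing, measured by RT-PCR with capillary electrophoresis fluorescence, fitted against DMSO.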
Sequence of Nuclear receptor subfamily 1 group I member 2 (Homo sapiens) (O75469 whole entry, looked up, the tested form may be a part): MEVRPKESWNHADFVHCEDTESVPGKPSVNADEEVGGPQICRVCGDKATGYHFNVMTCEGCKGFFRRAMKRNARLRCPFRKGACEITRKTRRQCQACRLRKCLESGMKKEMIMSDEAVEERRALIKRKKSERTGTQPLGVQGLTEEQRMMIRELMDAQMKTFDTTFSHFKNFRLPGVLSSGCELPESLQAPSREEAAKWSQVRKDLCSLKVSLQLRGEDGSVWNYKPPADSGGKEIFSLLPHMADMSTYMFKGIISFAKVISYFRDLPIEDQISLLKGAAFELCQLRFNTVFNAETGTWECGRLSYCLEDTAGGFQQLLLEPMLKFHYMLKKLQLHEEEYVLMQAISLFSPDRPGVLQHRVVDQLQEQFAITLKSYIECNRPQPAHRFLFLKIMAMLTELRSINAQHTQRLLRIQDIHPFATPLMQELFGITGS

Assay [5] has as its target human RAR-related Orphan Receptor gamma (RORg), RORC (gene 6097) (UniProt P51449). The experiment in a line: ATG_RORg_TRANS: Attagene TRANS-FACTORIAL HepG2 Assay for human RAR-related Orphan Receptor gamma (RORg) (AID 2283011).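 On AC50: potency for induction of reporter transcripts above DMSO so activators.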 The method, boiled down: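 Activity is scored as increase in GAL4-UAS reporter mRNA over DMSO, detected by fluorescent RT-PCR and capillary electrophoresis in HepG2 cells transiently expressing a RORg-Gal4 chimera, 24 h after dosing.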

Assay [6] addresses human Retinoic Acid Receptor beta (RARb), RARB (gene 5915) (UniProt P10826). The experiment in a line: ATG_RARb_TRANS: Attagene TRANS-FACTORIAL HepG2 Assay for human Retinoic Acid Receptor beta (AID 2283004). An outline of the steps: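 HepG2, transient MRTU transfection, NR–Gal4 chimera, 24 h treatment; RT-PCR plus CE fluorescence detection of reporter mRNA; gain of signal vs DMSO.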

For assay [7], the target named is Retinoic acid receptor alpha (Homo sapiens) (UniProt P10276). The experiment in a line: ATG_RARa_TRANS: Attagene TRANS-FACTORIAL HepG2 Assay for human Retinoic Acid Receptor alpha (RARa) (AID 2283005). The method, boiled down:
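Reporter transcripts, measured by RT-PCR with fluorescent labeling and capillary electrophoresis after 24 h dosing, reflect activity of an exogenous human RARa–GAL4 fusion in transiently transfected HepG2. Fitted for increase relative to DMSO.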

Assay [8] has as its target human Retinoic Acid Receptor gamma (RARg), RARG (gene 5916) (UniProt P13631). The experiment in a line: ATG_RARg_TRANS: Attagene TRANS-FACTORIAL HepG2 Assay for human Retinoic Acid Receptor gamma (RARg) (AID 2283009). The method, boiled down: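 Transactivation of exogenous RARg-Gal4 fusion measured as reporter transcript induction after 24 h in transfected HepG2 cells. RNA reverse-transcribed, amplified, fluorescently labeled and resolved by capillary electrophoresis; increase relative to DMSO.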

Assay [9] addresses Peroxisome proliferator-activated receptor gamma (Homo sapiens) (UniProt P37231). The experiment in a line: ATG_PPARg_TRANS: Attagene TRANS-FACTORIAL HepG2 Assay for human Peroxisome Proliferator-activated Receptor-gamma (PPARg) (AID 2283007). The method, boiled down:
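HepG2 cells are transiently transfected with GAL4-UAS reporter units driven by chimeric NR-Gal4 fusions and dosed for 24 h. Reporter mRNA is quantified by RT-PCR, 6-FAM labelling, HpaI digestion and capillary electrophoresis. Induction is scored against DMSO.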

Sequence of human Peroxisome Proliferator-activated Receptor delta (PPARd), PPARD (gene 5467) (Q03181 whole entry, looked up, the tested form may be a part): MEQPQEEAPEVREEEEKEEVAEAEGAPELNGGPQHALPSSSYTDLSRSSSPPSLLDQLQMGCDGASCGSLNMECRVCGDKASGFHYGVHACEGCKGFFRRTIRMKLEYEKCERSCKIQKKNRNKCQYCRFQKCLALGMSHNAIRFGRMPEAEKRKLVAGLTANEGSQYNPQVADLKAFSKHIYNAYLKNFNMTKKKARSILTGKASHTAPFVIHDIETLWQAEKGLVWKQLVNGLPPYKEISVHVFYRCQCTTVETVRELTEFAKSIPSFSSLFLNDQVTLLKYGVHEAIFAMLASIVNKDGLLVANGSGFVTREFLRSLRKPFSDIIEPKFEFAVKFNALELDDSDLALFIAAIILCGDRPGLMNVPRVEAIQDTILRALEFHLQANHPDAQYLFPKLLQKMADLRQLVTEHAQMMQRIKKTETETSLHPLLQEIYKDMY
Sequence of human Retinoic Acid Receptor beta (RARb), RARB (gene 5915) (P10826 whole entry, looked up, the tested form may be a part): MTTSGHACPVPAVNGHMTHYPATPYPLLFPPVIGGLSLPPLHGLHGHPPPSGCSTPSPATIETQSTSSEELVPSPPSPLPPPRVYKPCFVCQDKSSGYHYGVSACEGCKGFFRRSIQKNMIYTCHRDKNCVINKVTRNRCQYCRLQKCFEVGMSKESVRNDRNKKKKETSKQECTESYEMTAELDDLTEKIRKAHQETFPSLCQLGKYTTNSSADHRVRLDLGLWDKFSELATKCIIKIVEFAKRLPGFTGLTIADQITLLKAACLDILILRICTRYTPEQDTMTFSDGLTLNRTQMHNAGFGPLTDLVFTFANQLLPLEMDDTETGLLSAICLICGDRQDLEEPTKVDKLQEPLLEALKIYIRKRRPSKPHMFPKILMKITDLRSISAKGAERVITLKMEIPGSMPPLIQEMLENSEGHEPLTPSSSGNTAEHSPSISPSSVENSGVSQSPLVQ
Sequence of human Retinoic Acid Receptor gamma (RARg), RARG (gene 5916) (P13631 whole entry, looked up, the tested form may be a part): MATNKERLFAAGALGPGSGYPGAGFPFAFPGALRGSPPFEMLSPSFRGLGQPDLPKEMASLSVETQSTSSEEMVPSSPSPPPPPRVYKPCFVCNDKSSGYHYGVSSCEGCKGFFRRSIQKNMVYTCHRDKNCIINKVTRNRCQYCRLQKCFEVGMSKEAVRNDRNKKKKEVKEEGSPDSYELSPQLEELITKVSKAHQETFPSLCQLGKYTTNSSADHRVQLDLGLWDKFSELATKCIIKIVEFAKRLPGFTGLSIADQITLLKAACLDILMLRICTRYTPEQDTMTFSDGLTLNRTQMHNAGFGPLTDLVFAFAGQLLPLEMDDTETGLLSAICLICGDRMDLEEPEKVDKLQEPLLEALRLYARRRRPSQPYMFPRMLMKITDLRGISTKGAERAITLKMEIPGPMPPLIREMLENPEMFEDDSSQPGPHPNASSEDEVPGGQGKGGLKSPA
Sequence of Retinoic acid receptor alpha (Homo sapiens) (P10276 whole entry, looked up, the tested form may be a part): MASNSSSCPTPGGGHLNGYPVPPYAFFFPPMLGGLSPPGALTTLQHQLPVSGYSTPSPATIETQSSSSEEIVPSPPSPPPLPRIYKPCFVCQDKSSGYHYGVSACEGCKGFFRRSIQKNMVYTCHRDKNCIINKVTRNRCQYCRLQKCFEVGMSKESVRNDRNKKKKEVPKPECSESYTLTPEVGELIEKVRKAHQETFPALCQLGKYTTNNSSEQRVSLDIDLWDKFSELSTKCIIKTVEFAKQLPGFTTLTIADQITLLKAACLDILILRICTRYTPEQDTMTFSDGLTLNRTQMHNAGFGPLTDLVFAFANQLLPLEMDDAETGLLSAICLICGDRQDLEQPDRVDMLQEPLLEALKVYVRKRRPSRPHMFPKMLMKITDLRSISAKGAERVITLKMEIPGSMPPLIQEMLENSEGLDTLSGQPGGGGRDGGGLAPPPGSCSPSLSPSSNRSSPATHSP
Sequence of Peroxisome proliferator-activated receptor gamma (Homo sapiens) (P37231 whole entry, looked up, the tested form may be a part): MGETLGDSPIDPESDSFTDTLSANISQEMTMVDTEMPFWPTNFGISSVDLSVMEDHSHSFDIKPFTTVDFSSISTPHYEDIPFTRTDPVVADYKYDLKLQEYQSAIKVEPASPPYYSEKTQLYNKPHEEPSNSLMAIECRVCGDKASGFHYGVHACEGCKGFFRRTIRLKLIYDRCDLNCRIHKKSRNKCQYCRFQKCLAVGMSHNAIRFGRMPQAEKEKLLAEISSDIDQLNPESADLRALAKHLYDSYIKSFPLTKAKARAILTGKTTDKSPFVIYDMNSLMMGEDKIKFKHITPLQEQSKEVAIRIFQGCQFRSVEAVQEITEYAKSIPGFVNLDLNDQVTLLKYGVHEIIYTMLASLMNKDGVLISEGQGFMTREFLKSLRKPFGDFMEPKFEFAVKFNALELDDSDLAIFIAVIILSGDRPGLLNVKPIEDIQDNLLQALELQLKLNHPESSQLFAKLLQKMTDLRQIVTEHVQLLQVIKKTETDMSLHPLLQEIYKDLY
Sequence of human RAR-related Orphan Receptor gamma (RORg), RORC (gene 6097) (P51449 whole entry, looked up, the tested form may be a part): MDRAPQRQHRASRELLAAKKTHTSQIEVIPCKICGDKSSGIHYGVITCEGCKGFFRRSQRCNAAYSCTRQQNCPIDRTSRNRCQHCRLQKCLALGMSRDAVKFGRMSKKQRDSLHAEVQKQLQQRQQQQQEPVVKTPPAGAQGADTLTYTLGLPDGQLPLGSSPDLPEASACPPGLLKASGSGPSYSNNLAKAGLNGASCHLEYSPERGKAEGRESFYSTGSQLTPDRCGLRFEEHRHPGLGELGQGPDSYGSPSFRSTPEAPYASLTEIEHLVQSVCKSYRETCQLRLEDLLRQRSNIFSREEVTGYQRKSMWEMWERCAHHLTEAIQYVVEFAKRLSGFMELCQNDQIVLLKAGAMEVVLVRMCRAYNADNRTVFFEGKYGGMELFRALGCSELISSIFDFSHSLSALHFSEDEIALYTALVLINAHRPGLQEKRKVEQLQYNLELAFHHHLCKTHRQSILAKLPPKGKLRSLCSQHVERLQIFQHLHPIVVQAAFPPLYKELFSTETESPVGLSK

With `OCCCBr`, the call in assay [1], in [2], in assay [3], in assay [4] and in [5] was inactive.
For the molecule `COC(=O)c1ccccc1N`, the result in assay [1], in assay [2], in [3] and in [5] was inactive.
With `[As]#[In]`, the molecule was called inactive in assay [6], in assay [7], in assay [3], in assay [8] and in assay [5].
Consider `Brc1ccc(Oc2ccccc2)cc1`, for which the result in [2], in [3], in assay [9] and in [4] was inactive.
Consider `CCN(CC)N=O`, for which the molecule was classed as inactive in assay [1], in assay [2], in assay [3] and in assay [5].
As to `Cc1ccc([N+](=O)[O-])cc1`, the molecule was classed as inactive in assay [1], in [2], in assay [3] and in assay [4].
By AC50 is commonly meant the midpoint of the concentration-response curve, whichever way the signal moves. For the molecule `CCCCCCCCCCCCCN1CC(C)OC(C)C1` (configuration not stated), the result in [1], in assay [2], in [9] and in assay [8] was inactive. Besides, the AC50 in assay [3] is 14.5 µM (active); in assay [4] it was 26.2 µM (active).
On to `CCN(CC)CCO`, for which the molecule was classed as inactive in assay [1] and in [3].
With `N#CC(Br)Br`, the outcome in assay [1], in assay [3], in assay [9] and in [4] was inactive.
Turning to `O=C(Nc1ccccc1)c1ccccc1I`, the outcome in [1] and in assay [3] was inactive. For the same molecule, the AC50 is 17.8 µM (active) in [9] and 10.6 µM (active) in [4].
`CC(O)CCO` (configuration not stated): the molecule was classed as inactive in [1], in assay [6], in [7], in assay [3], in assay [8] and in assay [5]. In assay [4], the AC50 is 24.1 µM (active).
Take `O=P(OCCCl)(OCCCl)OCCCl`: the molecule was classed as inactive in assay [6], in assay [7], in [3], in assay [9], in assay [4] and in assay [8].
Turning to `[O-][Cl+]O`, the outcome in assay [3] and in assay [4] was inactive.
With `CCCSC(=O)N(CCC)CCC`, the outcome in assay [1], in [2], in assay [3] and in [4] was inactive. Moreover, the AC50 in assay [5] is 132 µM (active).
Turning to `[Cl-].[Cl-].[Hg+2]`, the result in assay [2], in [9], in assay [4] and in assay [5] was inactive. The AC50 in assay [3] is 32.6 µM (active).
For `CC(C)(C)OOC(C)(C)CCC(C)(C)OOC(C)(C)C`, in assay [6], the AC50 is 24.7 µM (active). Besides, the result in assay [3] and in assay [4] was inactive.
With `C[N+](C)(C)CC1CO1` (configuration not stated), the result in assay [3] was inactive.
`ClCCOCCCl`: the outcome in [1], in assay [2], in [3], in [9], in assay [4] and in assay [8] was inactive.
Consider `O=C(N[C@H](c1ccccc1)[C@@H]1CN2CCC1CC2)c1c(Cl)ccc(C(F)(F)F)c1Cl`, for which the result in assay [1] and in [2] was inactive. The AC50 in [3] was 29.7 µM (active); in [4] it was 0.226 µM (active).
In the case of `C1=Cc2cccc3cccc1c23`, the outcome in assay [1], in assay [7], in assay [3], in assay [9], in assay [4] and in assay [8] was inactive.
Consider `CC(C)N(Cc1ccccc1)C(=O)C(C)(C)C`, for which the call in [6], in [3] and in assay [5] was inactive. Besides, the AC50 in [4] is 0.556 µM (active).
In the case of `Cn1cc(-c2ccccc2)c(=O)c(-c2cccc(C(F)(F)F)c2)c1`, the result in assay [1], in assay [3], in [9] and in assay [5] was inactive. For the same molecule, the AC50 in assay [4] was 4.04 µM (active).
Take `CC(C)(C)C(O)(CCc1ccc(Cl)cc1)Cn1cncn1` (configuration not stated): the result in [1], in [2], in assay [3], in [9] and in [8] was inactive. The AC50 in [4] was 0.977 µM (active).
For the molecule `Cc1ccc(N=C=O)cc1N=C=O`, the result in assay [2], in [6], in [7], in assay [8] and in assay [5] was inactive. In assay [3], the AC50 was 13.9 µM (active).
Take `CCC[CH2][Sn]([Cl])([CH2]CCC)[CH2]CCC`: in assay [1], the molecule was called inactive. Also, the concentration at half-maximal activity (AC50) in [2] was 0.148 µM (active); in [3], 0.148 µM (active); in assay [4], 0.927 µM (active).
